From PubChem BioAssay (NCI)
Compounds without any hit were thinned out: in the full panel of roughly 83,000, 20% have a hit.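 Treatment: one concentration, 48 hours, 96-well format. Scoring: percent growth, with anything below 10 considered active.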 Active and inactive are the calls of the source.

test system: U251 CNS; assay: NCI-60 one-dose screen, 48 h (100 = growth as untreated, 0 = no growth, -100 = all killed); conditions: 10 µM unless noted
Description: Growth inhibition of the U251 human tumor cell line is measured as a screen for anti-cancer activity. Cells are grown in 96 well plates and exposed to the test compound for 48 hours. Compounds are tested at a single concentration, which is 10^-5 M for most compounds. The reported endpoint is percent growth (GI% or GIPRCNT), where numbers from 0 - 100% represent growth inhibition, and numbers from -100% - 0 represent cell death. For example, a value of 40 represents 60% growth inhibition. A value of 0 means no net growth occurred over the course of the experiment. A value of -40 indicates 40% of cells at the beginning of the experiment died by the end of the experiment. A value of -100 means all cells are dead at the end of the experiment.
NCI-60 Human Tumor Cell Lines Screen was performed using the standard one-dose NCI protocol, which is described in more detail at https://dtp.cancer.gov/discovery_development/nci-60/default.htm.
Compounds with GIPRCNT values below 10 were considered active. Activity score was based on GIPRCNT using the following formula: […]
Score is 0 for GIPRCNT values of 100 or above, 50 for GIPRCNT values of 0, and 100 for GIPRCNT values of -100.

Row | Structure (SMILES) | growth
1 | Cn1cc(C=O)c2ccccc21 | 98.5% (inactive)
2 | Nc1nc(Cl)c2c(ncn2Cc2ccc(CCl)cc2)n1 | 81.4% (inactive)
3 | Cc1ccc2nc(-c3c(CCCO)noc3N)[nH]c(=O)c2c1 | 99.6% (inactive)
4 | COc1ccccc1CNCCCN1C(=O)c2ccc3c4c(ccc(c24)C1=O)C(=O)N(CCCNCCCCNCCCCN)C3=O | 0.458% (active)
5 | COc1ccc(-n2c(C)cc(-c3ccccc3)c2C)cc1 | 43.5% (inactive)
6 | Cc1sc2nc(CSc3nnc(-c4ccco4)o3)[nH]c(=O)c2c1C | 88% (inactive)
7 | Cc1cc(Nc2nc(-c3ccc(F)cc3)nc3ccccc23)n[nH]1 | 88.4% (inactive)
8 | Cc1ccc2c(c1)C(C)Cc1c(N(C)C)ncnc1N2C (stereo not given) | 21.3% (inactive)
9 | COc1ccc(S(=O)(=O)Nc2cc(/C=C\c3cc(OC)c(OC)c(OC)c3)cc(OC)c2OC)cc1OC | 23.1% (inactive)
10 | COc1ccc(/C=C/C(=O)c2ccc(NC(=O)CN3CCN(c4cc5c(cc4F)c(=O)c(C(=O)O)cn5C4CC4)CC3)cc2)cc1 | 98.6% (inactive)
11 | c1ccc2nc(-c3ccc4ccccc4n3)ccc2c1 | 95.8% (inactive)
12 | Nc1ccc(S(=O)(=O)c2ccc(Cl)cc2)cc1 | 105% (inactive)
13 | CCO/C=N/NC(=O)c1ccncc1 | 105% (inactive)
14 | CC(C)(C)c1cc(-c2nc3ccc(N4CCN(CCO)CC4)cc3[nH]2)cc(C(C)(C)C)c1O | 16% (inactive)
15 | COc1cccc2nc(Nc3ccc(NC(=O)c4ccc5ncccc5c4)cc3)ccc12 | 61.8% (inactive)
16 | COc1ccc2c(c1)NC(=O)CN2c1nc(NC2CC2)nc2ccccc12 | 11.8% (inactive)
17 | COc1ccc(NC(=O)CSc2nc3ccccc3c(=O)n2Cc2cc(OC)c(OC)c(OC)c2)cc1 | 97.7% (inactive)
18 | COc1ncc(-c2ccc3ncnc(Nc4cccc(Cl)c4)c3c2)cc1NS(=O)(=O)C1CC1 | 59.9% (inactive)
19 | CCCCCCCCCCCCOB(OCCCCCCCCCCCC)OCCCCCCCCCCCC | 94.4% (inactive)
20 | CCN(C(=O)c1cc2ccccc2[nH]1)[C@H]1CCC[C@@H](NCc2ccc(OC)cc2)C1 | 101% (inactive)

Row | Structure (SMILES) | growth
21 | COc1ccc(-c2nc(-c3ccccc3)c(-c3ccccc3)n2C2CC2)cc1OC1CCCCC1 | 43.9% (inactive)
22 | Oc1ccc(Cl)cc1-c1cc(-c2ccc(Cl)cc2)n[nH]1 | 59.3% (inactive)
23 | COC(=O)CCCCN=Cc1c(O)c(O)c(C(C)C)c2cc(C)c(-c3c(C)cc4c(C(C)C)c(O)c(O)c(C=NCCCCC(=O)OC)c4c3O)c(O)c12 | 11.1% (inactive)
24 | C#CCC1(c2ccc(F)c(F)c2)NS(=O)(=O)c2ccccc21 (stereo not given) | 96.4% (inactive)
25 | COC(=O)CC/C(C)=N\Nc1ccc([N+](=O)[O-])cc1 | 68.4% (inactive)
26 | CCCCCCCC/C=C\CCCCCCCCOc1ccccc1CCOP(=O)(O)OCC[N+](C)(C)C | 13.3% (inactive)
27 | Oc1ccc(N=Cc2ccccc2)cc1 | 96.1% (inactive)
28 | COc1cc(OC)c(C(=O)/C=C/c2ccc(C(F)(F)F)cc2)c(OC)c1 | 46.2% (inactive)
29 | COC1=CC(c2ccc[nH]2)=N/C1=C\c1[nH]c(C)c(C(=O)CCC(=O)Oc2ccc3c(c2)CCC2C3CC[C@]3(C)[C@@H](O)CC[C@@H]23)c1C (stereo not given in full) | -48.4% (active)
30 | Nc1nc(-c2cc3ccccc3o2)cc(=O)c(=O)[nH]1 | 91.9% (inactive)
31 | Nc1c(C(=O)Nc2cccc(C(F)(F)F)c2)sc2nc3c(cc12)C(O)CCC3 (stereo not given) | 16.8% (inactive)
32 | CN1CCN(c2ccc3cc(-c4nc5ccccc5[nH]4)c(=O)oc3c2)CC1 | 99.3% (inactive)
33 | O=C1CCC/C=C\C[C@H]2C=CC(=O)/C2=C/C[C@H](C/C=C\CC(F)(F)F)O1 | -65.5% (active)
34 | COc1ccc(/C=C(\C#N)c2ccc([N+](=O)[O-])cc2)c2ccccc12 | 27% (inactive)
35 | Cc1cc(Nc2nc(C(=O)Nc3ccccc3)nc3ccccc23)n[nH]1 | 72.5% (inactive)
36 | O=c1[nH]c2ccccc2cc1-c1nnc(Cc2ccccc2)o1 | 72.4% (inactive)
37 | O=C(NCCCN1CCN(CCCNC(=O)C2CCCCC2)CC1)C1CCCCC1 | 96.9% (inactive)
38 | N#Cc1c(NC(=O)c2ccc([N+](=O)[O-])o2)[n+]([O-])c2cc(F)c(F)cc2[n+]1[O-] | 102% (inactive)
39 | O=C(Cc1c(F)cccc1Cl)Nc1ccc(S(=O)(=O)Nc2ncccn2)cc1 | 105% (inactive)
40 | CN(C)C/C=C/C(=O)Nc1cc2c(Nc3ccc(F)c(Cl)c3F)ncnc2cc1OCCOC(F)F | 27.9% (inactive)
